LmPK inh: LmPK (Leishmania mexicana) enzyme inhibition; hit rate 0.37% among 290,000; AID 1721; purified LmPK, Kinase-Glo ATP luminescence, 1 h; Q27686; Potency, µM (titrated, usually from 57.5 µM), inactives show at the top dose activity change, negative = inhibition, usual class: inhibitors; further: potency means the concentration at half of the fitted maximal effect; on the % scale 0 is the no-effect control and ±100 the full control effect
Target sequence (Q27686 whole entry, looked up): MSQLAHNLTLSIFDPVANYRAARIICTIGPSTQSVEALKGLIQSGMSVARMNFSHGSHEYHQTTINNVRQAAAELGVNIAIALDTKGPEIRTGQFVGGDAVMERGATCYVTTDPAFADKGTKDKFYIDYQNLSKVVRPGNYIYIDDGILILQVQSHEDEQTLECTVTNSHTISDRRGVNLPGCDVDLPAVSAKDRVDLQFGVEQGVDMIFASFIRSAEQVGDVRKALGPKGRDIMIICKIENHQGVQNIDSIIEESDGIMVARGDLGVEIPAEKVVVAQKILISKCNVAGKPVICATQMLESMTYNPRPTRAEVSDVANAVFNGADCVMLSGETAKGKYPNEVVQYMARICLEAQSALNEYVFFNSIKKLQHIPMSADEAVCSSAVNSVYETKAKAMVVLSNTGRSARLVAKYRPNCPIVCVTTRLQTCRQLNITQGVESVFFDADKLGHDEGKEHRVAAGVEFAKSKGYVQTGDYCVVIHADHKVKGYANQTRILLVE
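0.1 nM LmPK, 0.5 mM PEP, 0.1 mM ADP; 50 mM imidazole pH 7.2, 7 mM MgCl2, 50 mM KCl; 1 h RT. Kinase-Glo luminescence readout, normalized to no-enzyme (full inhibition) and uninhibited wells.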
Shiga toxin inh: blocks Shiga toxin action in Vero cells | Vero cells, Shiga toxin protein synthesis inhibition reporter | inhibition, % at 38.7 µM | hit rate 9.2% among 290,000 | AID 2315; in the data active means inhibition mostly above about 28%, no sharp cut-off; inactive means mostly below about 43%; further: 0% is about no effect
Pf growth 96h: P. falciparum growth inhibition at 96 hour, primary screen for plastid delayed-death inhibitors | Potency, µM (highest dose often 28.7 µM), for the others: top-dose activity change, negative = inhibition, usual class: inhibitors | P. falciparum luciferase reporter growth, 96 h | hit rate 6.9% among 320,000; further: potency means the concentration at half of the fitted maximal effect; on the % scale 0 is the no-effect control and ±100 the full control effect
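Infected RBCs, 2% Hct / 0.05% parasitemia final; luciferase-reporter P. falciparum; cpd 96 h, 37 C, 5% CO2; luciferase detection reagent; luminescence.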
Pf growth 48h: inhibits P. falciparum growth in the first generation, 48 h. hit rate 5.9% among 310,000. P. falciparum luciferase growth in erythrocytes, 48 h. AID 504832. Potency, µM (series often up to 28.7 µM), without a hit: at the top dose activity change, negative = inhibition, actives largely listed as inhibitors; further: potency means the concentration at half of the fitted maximal effect; on the % scale 0 is the no-effect control and ±100 the full control effect
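Luciferase-expressing P. falciparum in infected erythrocytes (2% hematocrit, 0.1% parasitemia final) in RPMI 1640/0.5% Albumax were exposed to compound for 48 hours at 37 C, 5% CO2; growth read as luminescence.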
CHX counter: counter-screen for Shiga toxin inhibitors: cycloheximide protein synthesis inhibition | hit rate 12% among 300,000 | max response, % | cell reporter, cycloheximide protein synthesis inhibition counterscreen; in the data active means max response mostly above about 13%, no sharp cut-off; inactive means mostly below about 14%; further: read at 38.3 µM for the half of the compounds with a filed dose; 0% is about no effect
Numbers without * were called inactive; i = inactive; ? = inconclusive; . = not tested or not shown; [ ] = remark or other dose. Rows were chosen to be rich in hits. Some 22% of all compounds tested hit in one or more screens of this group. Unless noted, the call rests on the fitted dose curve; in most records, active means well fitted inhibition curve with a large enough effect; inconclusive means small, poorly fitted or top-dose-only effect, or another doubt; inactive means no such curve, though single readings can be large or run the other way.

SMILES	LmPK inh	Shiga toxin inh	Pf growth 96h	Pf growth 48h	CHX counter
Cc1ccccc1NC(=O)/C=C1\SC(=O)NC1=O	-3%	35	10%	-1%	8
CCOC(=O)c1sc(Nc2ccccc2Cl)nc1C	-5%	88*	152%	113%	42*
COc1ccc(OC)c(-c2nnc(SCC(=O)N3CCCC3)o2)c1	0%	-6	60%	-40%	-4
Cc1cc(=O)oc2cc(OCC(=O)c3ccc4c(c3)NC(=O)CO4)ccc12	-6%	-12	2%	33%	8
CCN(CC)CCn1c(=S)[nH]c2ccc(Br)cc2c1=O	-2%	-3	0%	5%	-2
O=C(NCc1ccco1)/C(=C/c1cccc(C(F)(F)F)c1)c1nc2ccccc2[nH]1	-1%	-1	?	?	18*
COc1ccc(Cl)cc1C(=O)Nn1cnc2ccccc2c1=O	-1%	-6	-17%	43%	-2
COc1ccc(C(=O)N2CCCc3ccccc32)cc1	1%	9	0.26µM*	-11%	6
CC1CC(C)CN(C(=O)COC(=O)CCCN2C(=O)c3cccc4cccc(c34)C2=O)C1 (centres undefined)	0%	-22	6%	-7%	-4
O=C1C(Cl)=C(N2CCCCCC2)C(=O)N1c1ccc(Br)cc1	-9%	22	?	-29%	3
C(=N\N=C\c1ccccn1)/c1ccccn1	-1%	58	?	13µM*	13*
CC(C)(C)c1ccc(OCCNC(=O)c2ncn[nH]2)cc1	3%	-3	?	.	6
CC(/C=N/NC(=O)Cc1cccs1)=C\c1ccco1	6%	37	-25%	53%	41*
CCn1c(CNc2nc3ccccc3n2C(C)C)nc2ccccc21	-1%	-11	12µM*	?	-1
COc1cccc(C(=O)NC2C(=O)N3C(C(=O)O)=C(COC(C)=O)CSC23)c1 (centres undefined)	.	.	-20%	3%	.
CCC(C)c1ccc(NC(=O)NCCN2CCCCC2)cc1 (centres undefined)	0%	-3	i	-21%	-1
COC(=O)CCCCCCCCCC[N+]1(C)CCCCC1	-2%	-2	52%	3.7µM*	-3
Cc1ccc(S(=O)(=O)N(C)c2ccc(C(=O)N(C)Cc3nc4ccccc4c(=O)[nH]3)cc2)cc1	.	.	5.9µM*	12µM*	.
COC(C(=O)C(O)C(C)O)C1Cc2cc3cc(OC4CC(OC5CC(O)C(O)C(C)O5)C(O)C(C)O4)c(C)c(O)c3c(O)c2C(=O)C1OC1CC(OC2CC(OC3CC(C)(O)C(O)C(C)O3)C(O)C(C)O2)C(O)C(C)O1 (centres undefined)	.	.	1.9µM*	0.06µM*	.
CCCOc1ccc(/C=N/NC(=O)CSc2ccccn2)cc1OC	0%	85*	81%	38%	36*
CCC(C)NC(=O)C1CC(c2ccc(OC)cc2)=NO1 (centres undefined)	0%	39	.	0%	32
CCOc1ccc(CCNC(=O)COC(=O)c2cccnc2SC)cc1OCC	.	.	40%	-13%	.
COc1ccc(C(=O)NCc2ccncc2)cc1S(=O)(=O)NCc1ccc(Cl)cc1	.	.	10µM*	?	.
CCn1cc([N+](=O)[O-])c(C(=O)N2CCCc3ccccc32)n1	-3%	-4	33%	3%	1
COc1ccccc1NC(=O)COc1ccc(C(=O)NCc2ccccc2)cc1OC	.	.	?	13µM*	.
SMILES	LmPK inh	Shiga toxin inh	Pf growth 96h	Pf growth 48h	CHX counter
CCN(CC)S(=O)(=O)c1ccc(OC(C)C)c(NC(=O)C2=COCCO2)c1	.	.	8.3µM*	?	.
O=C(Cc1c(Cl)cccc1Cl)Nc1cccnc1	-5%	-13	?	?	-2
COC(=O)[C@@]12CCCCN1[C@H](c1ccc(-c3ccc(OC)cc3)cc1)[C@@H]1C(=O)N(C)C(=O)[C@@H]12	.	.	-8%	?	.
Cn1ccsc1=NC(=O)c1cccc(C#N)c1	0%	61	37%	39%	15*
CN(C)CCN(C(=O)/C=C/c1cccs1)c1nc2ccc(F)cc2s1	1%	6	10µM*	-23%	4
NC(=O)c1cc(C(=O)c2ccc(Cl)cc2)c[nH]1	-3%	32	56%	20%	8
CN(C(=O)C1CCC(=O)N(Cc2ccccc2F)C1)C1CCOCC1 (centres undefined)	3%	17	?	6%	9
CCCCOc1ccc(CSc2ncn[nH]2)cc1	1%	61	10%	49%	26*
CCS(=O)(=O)c1ccc(O)c(NC(=O)Nc2ccc(C(C)(C)C)cc2)c1	4%	-1	-19%	-15%	2
COc1ccc(C2=NOC(COc3ccc([N+](=O)[O-])cc3)C2)cc1 (centres undefined)	-4%	18	6%	-4%	-2
NC(=O)CCn1c(C(=O)c2cc(Cl)c(N)c(Cl)c2)c2ccccc2[n+]1[O-]	-1%	2	10µM*	?	-1
O=C(CSc1cccc[n+]1[O-])c1ccccc1Br	4%	22	?	-5%	12
O=C(Nc1ccc(NC(=O)C2CCCCC2)cn1)c1ccco1	-18%	10	-88%	39%	39*
CC(C)(C)NC(=O)CN1CCCN(C(=O)COc2ccc(Cl)c3ccccc23)CC1	.	.	?	12µM*	.
O=C1C=C(Nc2ccc(Cl)cc2)CC(c2ccc(Cl)cc2)C1 (centres undefined)	2%	75	?	9.3µM*	36
CCC(Sc1nc2ccsc2c(=O)n1Cc1ccc(C(=O)O)cc1)C(=O)Nc1ccc(C)c(Cl)c1 (centres undefined)	-2%	-6	?	?	0
O=C(NCc1cccc(C(F)(F)F)c1)c1ccc2c(c1)OCCO2	-3%	-7	0%	-3%	7
O=C(Nc1ccc(Cl)cc1)NC1CCCC1Cc1ccco1 (centres undefined)	6%	47*	?	10µM*	41*
Cc1cc(O)c(NC(=O)c2ccco2)cc1C	-29%	99*	7%	3%	57*
COc1ccc(C2CC(O)(c3ccccc3)Oc3cc(OC)ccc32)cc1 (centres undefined)	2%	28	?	12µM*	20
O=C1CCCN1c1ncc(S(=O)(=O)c2ccc([N+](=O)[O-])cc2)s1	2%	27	4.1µM*	?	-2
Nc1nnc(N)c2ccccc12	0%	-13	?	31%	2
Cc1ccc(S(=O)(=O)N2CCN(c3ccnc4cc(Cl)ccc34)CC2)cc1C	2%	-5	8%	?	1
O=C(O)C1Cc2c([nH]c3ccccc23)C(c2ccc3c(c2)OCO3)N1 (centres undefined)	6%	-3	9.3µM*	3%	1
COc1ccc(Nc2c3c(nc4c(-c5ccccc5)c(C)nn24)CCC3)cc1	1%	-3	5.9µM*	13µM*	4
C/C(=N\NC(=O)CNC(=O)c1cccc(F)c1)c1ccc2ccccc2c1	0%	-10	34%	28%	-4
O=C(COC(=O)c1ccccc1NC(=O)c1ccco1)NC1CC1	2%	-3	-3%	15%	6
COc1ccc2oc(=O)c(C(=O)N3CCN(C(=O)c4ccco4)CC3)cc2c1	0%	-8	?	14%	6
O=C(O)CCC(=O)N1N=C(c2ccc(Br)cc2)CC1c1cccc(Br)c1 (centres undefined)	4%	10	354%	6.6µM*	2

Source: PubChem BioAssay
